Assay outcomes as filed in PubChem BioAssay.
Only some compounds are listed: those with a hit (about 8% of all), similar ones and a draw of the others.
FMDV antiviral: High Throughput Screening for Foot and Mouth Disease Virus Antivirals | FMDV antiviral cell-based qHTS | Potency, µM (highest dose often 57.9 µM), usual class: inhibitors | 410,000 compounds, 1.2% hits | AID 1159524, 2015; calls by dose curve; tested in HEK293T cells; note: read-out not given here; nearly all actives have a fitted effect of over 45% in size
HCMV inh: qHTS Assay for inhibitors of the human cytomegalovirus (HCMV); HFF cells, HCMV-luciferase reporter, 72 h; hits give low values; activity change, negative = inhibition, % at 57.5 µM; 410,000 compounds, 4.5% hits; in the data active = activity change below about -60%; inconclusive = no clear call, values can overlap the other calls; inactive = above about -39%
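HFF cells seeded 16 h at 37C, treated with compounds, infected with luciferase-reporter HCMV at MOI 1 PFU/cell; luciferase read at 72 h post infection, normalized to buffer-only and Salinomycin controls.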
SARS PLP yeast: qHTS of Yeast-based Assay for SARS-CoV PLP; AID 485353, 2010; S. cerevisiae expressing SARS-CoV PLpro, growth rescue; 330,000 compounds, 0.19% hits; Potency, µM (doses to about 32.9 µM), most hits filed as activators; calls by dose curve; note: nearly all actives have a fitted effect of over 55% in size
HCV inhibitor: qHTS Assay for Inhibitors of Hepatitis C Virus (HCV); Potency, µM (doses to about 41.8 µM), actives largely listed as inhibitors; Huh7.5.1 HCVcc-Cre infection, luciferase reporter, 44 h; 340,000 compounds, 3.4% hits; AID 651820, 2012; active = well fitted inhibition curve with a large enough effect; inconclusive = small, poorly fitted or top-dose-only effect, or another doubt; inactive = no such curve, though single readings can be large or run the other way
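Reporter virus HCVcc-Cre (~0.5 moi) infects cells exposed to compound; seeding density 1,000 cells/well with 4 h settling beforehand. Luminescence, 15 sec read, taken 44 h post-infection following a 15 min RT substrate incubation.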
Marburg entry inh: qHTS for inhibitors of binding or entry into cells for Marburg Virus. Marburg virus pseudotyped entry inhibition, cell reporter. 300,000 compounds, 1.8% hits. Potency, µM (highest dose often 37.8 µM), actives largely listed as inhibitors. AID 540276, 2011; calls by dose curve; tested in HEK293 cells
Lassa entry inh: qHTS for Inhibitors of binding or entry into cells for Lassa Virus | Lassa virus pseudotype entry inhibition, cell reporter | 300,000 compounds, 1.2% hits | Potency, µM (top dose mostly 37.9 µM), most hits filed as inhibitors | AID 540256, 2011; calls by dose curve; tested in HEK293 cells; note: nearly all actives have a fitted effect of over 50% in size
Numbers stand for hits; [ ] = dose if it differs, or a comment.

For Nc1nc2ccccc2n1C(=O)c1ccc(F)cc1 the results were FMDV antiviral inactive, HCMV inh inactive, SARS PLP yeast inactive, HCV inhibitor inactive, Marburg entry inh inconclusive and Lassa entry inh 7.1µM.
CN(C)c1nc(N)nc(CSc2nc3cc(Cl)ccc3o2)n1 was read as FMDV antiviral inactive, HCMV inh inactive, SARS PLP yeast inactive, HCV inhibitor inactive, Marburg entry inh inconclusive and Lassa entry inh inconclusive.
Cc1cc2oc(=O)sc2cc1NS(=O)(=O)c1ccccc1 was read as FMDV antiviral inactive, HCMV inh inactive, SARS PLP yeast inactive, HCV inhibitor inactive, Marburg entry inh inactive and Lassa entry inh 11µM.
c1ccc2c(c1)C1=NCCN1c1ccccc1-2 was read as FMDV antiviral inactive and HCMV inh -103.
Nc1ccc2c(c1)C(=O)c1ccccc1-2 was read as FMDV antiviral inactive, HCMV inh inactive, HCV inhibitor inconclusive, Marburg entry inh inconclusive and Lassa entry inh inactive.
For COc1ccccc1NC(=O)c1ccc2oc(=O)c(S(=O)(=O)c3ccccc3)cc2c1 the results were FMDV antiviral 28µM, HCMV inh inactive, Marburg entry inh inactive and Lassa entry inh inconclusive.
Screening COC(=O)Nc1ccc(S(=O)(=O)N2CCCc3cccc(O)c32)cc1 returned FMDV antiviral inactive, HCMV inh inactive, SARS PLP yeast inactive and HCV inhibitor 11.2µM.
For O=C1C(n2ccc3ccccc32)c2ccccc2N1Cc1ccc(Cl)nc1 (stereo not drawn) the results were HCMV inh inactive.
Screening Oc1ccc(NC(=S)Nc2ccc(F)cc2)cc1 returned FMDV antiviral inactive, HCMV inh inactive, SARS PLP yeast inactive and HCV inhibitor inactive.
`COc1cc(OC)c(Nc2nc3ccccc3c3nncn23)cc1Cl` gave FMDV antiviral inactive, HCMV inh inactive, Marburg entry inh inactive and Lassa entry inh inconclusive.
Screening O=C(O)CCSc1ncnc2sc(-c3ccccc3)cc12 returned FMDV antiviral inconclusive, HCMV inh inconclusive, SARS PLP yeast inactive, HCV inhibitor inactive, Marburg entry inh inconclusive and Lassa entry inh inconclusive.
COC(=O)c1cc2oc(C)cc2n1Cc1cccc(Cl)c1 was read as FMDV antiviral inactive, HCMV inh inactive and Marburg entry inh inactive.
Clc1ccc(C[n+]2cc(-c3ccccc3)n3c2CCCCC3)c(Cl)c1 was read as FMDV antiviral inconclusive, HCMV inh -78, SARS PLP yeast inactive and HCV inhibitor inactive.
`Cc1cn([C@@H](CCCCNC(=O)OC(C)(C)C)C(=O)NCCCCCCCCCCC(=O)N2CCN(C(=O)OC(C)(C)C)CC2)nn1` gave FMDV antiviral 11µM, SARS PLP yeast inactive and HCV inhibitor inconclusive.
`CCCn1c2ccccc2c2cnn(CC(=O)NCCCN3CCCC(C)C3)c(=O)c21` (stereo not drawn) gave FMDV antiviral inactive, HCMV inh -65.5, SARS PLP yeast inactive, HCV inhibitor inconclusive, Marburg entry inh inconclusive and Lassa entry inh inactive.
Screening CCN1C(=O)CC(C(C)C)N(C2CCCC2)c2nc(Nc3ccc(C(=O)NC4CCN(C)CC4)cc3OC)ncc21 (stereo not drawn) returned FMDV antiviral inconclusive and HCV inhibitor inactive[8.37 µM].
`COc1ncc2ncc(=O)n(CCC#N)c2n1` gave FMDV antiviral inactive.
`COc1ccc(N(C)S(=O)(=O)c2cccc(C(=O)Nc3cc(OC)ccc3OC)c2)cc1` gave FMDV antiviral inconclusive, HCMV inh inactive, SARS PLP yeast inactive, HCV inhibitor 10µM, Marburg entry inh inconclusive and Lassa entry inh inconclusive.
Screening COc1ccc2c(c1)NC(c1cccnc1)=NC(c1ccc(F)cc1)=N2 returned FMDV antiviral inactive, HCMV inh inactive, Marburg entry inh inactive and Lassa entry inh inactive.
For CN(/N=C/c1ccc(O)cc1O)c1ncc(C(F)(F)F)cc1Cl the results were FMDV antiviral inactive, HCMV inh -74, SARS PLP yeast inactive and HCV inhibitor inactive.
CCOC(=O)N/N=C1/C[C@@H](O)[C@@H](O)[C@@H]2[C@H]3C(=O)N(c4ccc(F)cc4F)C(=O)[C@@H]3CC[C@@H]12 was read as Marburg entry inh inactive.
Screening CCOC(=O)C(O)(c1ccc(NC(=S)NC(=O)c2ccc(Cl)cc2Cl)c(C)c1)C(F)(F)F (stereo not drawn) returned FMDV antiviral inconclusive, HCMV inh inconclusive, SARS PLP yeast inactive, HCV inhibitor inconclusive, Marburg entry inh inconclusive and Lassa entry inh 10µM.
Cc1ccc(C(=O)Nc2nc(-c3ccccn3)cs2)o1 was read as FMDV antiviral inactive, HCMV inh inactive, SARS PLP yeast inactive and HCV inhibitor inconclusive.
For CC(=O)c1sc(N/N=C\c2ccc(Br)cc2)nc1C the results were FMDV antiviral inactive, HCMV inh inactive, SARS PLP yeast inactive, HCV inhibitor inactive, Marburg entry inh inactive and Lassa entry inh inconclusive.
For CCc1cccc(-n2c(=O)c3cccnc3n2CC(=O)NCc2ccc(C)cc2)c1 the results were FMDV antiviral inactive, HCMV inh inconclusive and Lassa entry inh inactive.
`CCOC(=O)N1CCC(NS(=O)(=O)c2cc(Br)cc3c2N(C(=O)CC)CC3)CC1` gave FMDV antiviral inactive, HCMV inh -105.1, SARS PLP yeast inactive, HCV inhibitor inactive, Marburg entry inh inconclusive and Lassa entry inh inconclusive.
`Clc1ccc(CSc2cnnc3ccccc23)cc1Cl` gave FMDV antiviral inactive, HCMV inh inactive, HCV inhibitor inactive, Marburg entry inh inconclusive and Lassa entry inh inactive.
Screening CCOC(=O)c1ccc(NC(=O)CCn2c(=O)c3cccn3c3ccccc32)cc1 returned FMDV antiviral inconclusive, HCMV inh inactive and Lassa entry inh inconclusive.
Screening O=c1c2cc([N+](=O)[O-])ccc2sn1-c1ccccc1 returned FMDV antiviral inactive and HCMV inh inactive.
For COc1ccc(-c2sc3cc(OC)c(OC)cc3c2C#CC2(O)CCCCC2)cc1 the results were FMDV antiviral inactive, HCMV inh inactive, SARS PLP yeast inactive and HCV inhibitor 15.8µM.
`Cc1ccc(NC(=O)c2ccc3oc(=O)c(S(=O)(=O)c4ccccc4)cc3c2)cc1C` gave FMDV antiviral 28µM, HCMV inh inactive, Marburg entry inh inactive and Lassa entry inh inactive.
`Cc1ccc(C)c(NC(=S)/C(=C(\[O-])c2ccc(OC(F)F)cc2)[n+]2ccccc2)c1` gave FMDV antiviral inactive, HCMV inh inactive, SARS PLP yeast inactive, HCV inhibitor inactive, Marburg entry inh inactive and Lassa entry inh inactive.
Screening Clc1cccc(Cl)c1CO/N=C/c1c(-c2ccccc2)nc2n1CCS2 returned FMDV antiviral inactive, HCMV inh inconclusive, SARS PLP yeast inactive, HCV inhibitor inconclusive, Marburg entry inh 21µM and Lassa entry inh inconclusive.
